According to PubChem BioAssay AID1159580 (chemical genetic matrix, 2015):
The campaign covered roughly 5,500 compounds. About 2,000 (36%) were called active. Roughly 18% stayed inconclusive and do not appear here. Rule as the data show it: active = normalized growth mostly below about 0.91 (no sharp cut-off); inconclusive = no clear call, values can overlap the other calls; inactive = mostly above about 0.92. This is one part of the list.

Experiment: chemical genetic growth profiling, strain panel (AID 1159580);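 also: tested at 20 µM; growth read once vehicle control cultures reached saturation at 30 °C; 1 = growth at the plate median or of vehicle wells; lower values mean less growth of the strain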
Conditions: S. cerevisiae deletion strains, growth OD

Measured: normalized growth

N[C@@H](CCC(=O)N[C@@H](CCSC(CC(=O)O)C(=O)O)C(=O)NCC(=O)O)C(=O)O (stereo not given in full)
inactive: locus YAL021C, strain ccr4, stronger effect = lower value 0.991 | locus YAL026C, strain drs2, stronger effect = lower value 1 | locus YAL030W, strain snc1, stronger effect = lower value 0.992 | locus YBL061C, strain skt5, stronger effect = lower value 0.989 | locus YBR009C, strain hhf1, stronger effect = lower value 1.03 | locus YBR023C, strain chs3, stronger effect = lower value 0.987 | locus YBR171W, strain sec66, stronger effect = lower value 0.988 | locus YBR231C, strain swc5, stronger effect = lower value 0.993 | locus YBR279W, strain paf1, stronger effect = lower value 0.996 | locus YCL011C, strain gbp2, stronger effect = lower value 0.995 | locus YCL016C, strain dcc1, stronger effect = lower value 0.988 | locus YCL061C, strain MRC1, stronger effect = lower value 1 | locus YCL069W, strain vba3, stronger effect = lower value 0.997 | locus YCR088W, strain abp1, stronger effect = lower value 0.988 | locus YDL005C, strain med2, stronger effect = lower value 0.99 | locus YDL040C, strain nat1, stronger effect = lower value 0.997 | locus YDR001C, strain nth1, stronger effect = lower value 0.994 | locus YDR069C, strain doa4, stronger effect = lower value 0.987 | locus YDR137W, strain rgp1, stronger effect = lower value 0.987 | locus YDR159W, strain sac3, stronger effect = lower value 0.996 | locus YDR195W, strain ref2 0.97 | locus YDR297W, strain sur2, stronger effect = lower value 0.981 | locus YDR334W, strain swr1, stronger effect = lower value 1 | locus YDR335W, strain msn5, stronger effect = lower value 0.996 | locus YDR392W, strain spt3, stronger effect = lower value 1.01 | locus YEL003W, strain gim4, stronger effect = lower value 1.01 | locus YEL037C, strain rad23, stronger effect = lower value 0.994 | locus YEL061C, strain CIN8 (second series), stronger effect = lower value 0.998 | locus YER015W, strain faa2, stronger effect = lower value 0.993 | locus YER016W, strain bim1, stronger effect = lower value 0.978 | locus YER111C, strain swi4, stronger effect = lower value 0.998 | locus YER155C, strain BEM2 (second series), stronger effect = lower value 1.01 | locus YFR010W, strain ubp6, stronger effect = lower value 1.02 | locus YGL167C, strain pmr1, stronger effect = lower value 0.997 | locus YGL173C, strain kem1, stronger effect = lower value 1.01 | locus YGL227W, strain vid30, stronger effect = lower value 0.999 | locus YGL240W, strain doc1, stronger effect = lower value 0.999 | locus YGL253W, strain hxk2, stronger effect = lower value 0.991 | locus YHR013C, strain ard1, stronger effect = lower value 1 | locus YHR027C, strain rpn1, stronger effect = lower value 0.994 | locus YHR030C, strain SLT2, stronger effect = lower value 0.999 | locus YHR079C, strain IRE1, stronger effect = lower value 0.988 | locus YHR142W, strain chs7, stronger effect = lower value 1 | locus YJL092W, strain hpr5, stronger effect = lower value 1 | locus YJL095W, strain BCK1 (second series), stronger effect = lower value 1.02 | locus YJL095W, strain BCK1, stronger effect = lower value 1.01 | locus YJL115W, strain asf1, stronger effect = lower value 1.01 | locus YJL129C, strain trk1, stronger effect = lower value 0.99 | locus YJL154C, strain vps35, stronger effect = lower value 0.992 | locus YJL164C, strain tpk1, stronger effect = lower value 1.01 | locus YJL166W, strain qcr8, stronger effect = lower value 0.994 | locus YJL187C, strain SWE1, stronger effect = lower value 0.992 | locus YJR066W, strain TOR1, stronger effect = lower value 0.997 | locus YKL160W, strain elf1, stronger effect = lower value 0.984 | locus YKR026C, strain gcn3, stronger effect = lower value 0.993 | locus YKR091W, strain srl3, stronger effect = lower value 1 | locus YLL001W, strain dnm1, stronger effect = lower value 1.01 | locus YLL026W, stronger effect = lower value 1 | locus YLL041C, strain sdh2, stronger effect = lower value 1.01 | locus YLR027C, strain aat2, stronger effect = lower value 0.996 | locus YLR113W, strain HOG1, stronger effect = lower value 1 | locus YLR221C, strain rsa3, stronger effect = lower value 1.01 | locus YLR258W, strain gsy2, stronger effect = lower value 1.01 | locus YLR262C, strain YPT6 (second series), stronger effect = lower value 0.992 | locus YLR320W, strain mms22, stronger effect = lower value 1.01 | locus YLR342W, strain FKS1, stronger effect = lower value 0.99 | locus YLR357W, strain rsc2, stronger effect = lower value 0.996 | locus YLR370C, strain arc18, stronger effect = lower value 0.997 | locus YLR384C, strain iki3, stronger effect = lower value 0.964 | locus YML120C, strain ndi1, stronger effect = lower value 0.993 | locus YMR058W, strain fet3, stronger effect = lower value 0.991 | locus YMR125W, strain sto1, stronger effect = lower value 1.01 | locus YMR129W, stronger effect = lower value 0.99 | locus YMR205C, strain PFK2, stronger effect = lower value 1 | locus YMR231W, strain pep5, stronger effect = lower value 0.995 | locus YNL071W, strain lat1, stronger effect = lower value 1.01 | locus YNL183C, strain NPR1, stronger effect = lower value 0.937 | locus YNL209W, strain ssb2, stronger effect = lower value 0.981 | locus YNL248C, strain rpa49, stronger effect = lower value 1.02 | locus YNL322C, strain KRE1 (second series), stronger effect = lower value 0.979 | locus YNR049C, strain mso1, stronger effect = lower value 0.997 | locus YOR001W, strain rrp6, stronger effect = lower value 1.02 | locus YOR070C, strain gyp1, stronger effect = lower value 0.999 | locus YOR080W, strain dia2, stronger effect = lower value 0.982 | locus YOR083W, strain WHI5, stronger effect = lower value 0.985 | locus YOR106W, strain vam3, stronger effect = lower value 0.976 | locus YOR231W, strain MKK1, stronger effect = lower value 0.991 | locus YOR265W, strain rbl2, stronger effect = lower value 0.998 | locus YOR270C, strain vph1, stronger effect = lower value 1.07 | locus YOR290C, strain snf2, stronger effect = lower value 0.994 | locus YPL051W, strain arl3, stronger effect = lower value 1 | locus YPL078C, strain atp4, stronger effect = lower value 0.986 | locus YPL106C, strain sse1, stronger effect = lower value 0.971 | locus YPL240C, strain hsp82, stronger effect = lower value 1.01 | locus YPL256C, strain CLN2, stronger effect = lower value 0.988
